# Data: PubChem BioAssay (EPA / NIEHS)
# Values joined by “and” are separate entries in the source; they are usually repeats but may differ in a detail not shown here. Equal values may be shown once. Where a structure was tested more than once in an assay, its records may differ in their call. Active and inactive are the calls of the source. The calls were made as follows: active = hit-call score of the fitted dose curve at least 0.9, where 1 is the maximum; inactive = score below 0.9.
# Legend:
# [1] = BSK_3C_TissueFactor: BioMAP Diversity Plus: 3C Assay for Tissue Factor Biomarker Activity (AID 2282997); details: BioMAP 3C HUVEC, tissue factor biomarker readout; actives raise or lower the signal
# In short: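 Cells used were primary human umbilical vein endothelial cells. They were dosed with chemical, and after 24 h Tissue Factor was quantified by ELISA. Curves were fitted bidirectionally with DMSO as baseline.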
# [2] = BSK_3C_uPAR: BioMAP Diversity Plus: 3C Assay for Urokinase-type plasminogen activator receptor (uPAR) Biomarker Activity (AID 2282998); details: BioMAP 3C HUVEC, uPAR biomarker ELISA; actives raise or lower the signal
# In short: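 Endothelial primary cells of human umbilical vein origin received test chemical; 24 h later uPAR was assayed by ELISA. Fitting was bidirectional, DMSO as negative control.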
# [3] = BSK_3C_VCAM1: BioMAP Diversity Plus: 3C Assay for Vascular cell adhesion molecule 1 (VCAM1) Biomarker Activity (AID 2282999); details: BioMAP 3C HUVEC, VCAM1 ELISA, cytokine-stimulated; actives raise or lower the signal
# In short: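 Vascular primary endothelium (human umbilical vein) was exposed to chemicals and assayed 24 h later. VCAM-1 levels came from ELISA, with DMSO serving as baseline for bidirectional fitting.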
# [4] = BSK_4H_Eotaxin3: BioMAP Diversity Plus: 4H Assay for Eotaxin 3 Biomarker Activity (AID 2283000); details: primary human endothelial cells (HUVEC); actives raise or lower the signal
# In short: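 Endothelial primary cells (human umbilical vein) exposed to compound for 24 h. ELISA detection of Eotaxin-3.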
# [5] = BSK_3C_Proliferation: Cell Proliferation Assessment in the BioMAP Diversity Plus: 3C Assay (AID 2283006); details: primary human endothelial cells (HUVEC);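 also: potency may reflect either rise or fall in cell number versus DMSO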
# In short: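 Proliferation as total protein: sulforhodamine B (0.1%) stain of TCA-fixed subconfluent human umbilical vein endothelial cells, absorbance 560 nm, 48 h after dosing. Activity fitted in both directions against DMSO baseline.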
# [6] = read-out: E-selectin (Homo sapiens) (UniProt P16581); experiment: BSK_3C_Eselectin: BioMAP Diversity Plus: 3C Assay for Eselectin Biomarker Activity (AID 2283015); details: primary human endothelial cells (HUVEC); actives raise or lower the signal;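 also: cell surface E-selectin protein quantified by ELISA 24 h after dosing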
# In short: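 Human vascular endothelium from umbilical vein is exposed to test chemicals for 24 h. E-selectin levels are read by ELISA and compared with DMSO controls.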
# [7] = read-out: Interleukin-1 alpha (IL1a), IL1A (gene 3552); experiment: BSK_BE3C_IL1a: BioMAP Diversity Plus: BE3C Assay for Interleukin-1 alpha (IL1a) Biomarker Activity (AID 2283016); details: primary human bronchial epithelial cells; actives raise or lower the signal
# In short: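 IL-1a measured by ELISA after 24 h treatment of human primary bronchial epithelial cells, with gain or loss of signal fitted versus DMSO. Parallel cultures stained with SRB gauge overt cytotoxicity.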
# [8] = read-out: Monocyte Chemoattractant Protein-1 (MCP1), CCL2 (gene 6347); experiment: BSK_4H_MCP1: BioMAP Diversity Plus: 4H Assay for Monocyte Chemoattractant Protein-1 (MCP1) Biomarker Activity (AID 2283018); details: primary human endothelial cells (HUVEC); actives raise or lower the signal
# In short: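 ELISA of MCP-1 (CCL2) 24 h after chemical dosing of HUVEC in the BioMAP 4H system. Gain or loss versus DMSO fitted; parallel SRB staining (560 nm) tracked overt cytotoxicity.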
# [9] = read-out: Human Leukocyte Antigen - DR isotype (HLADR), HLA-DRA (gene 3122); experiment: BSK_3C_HLADR: BioMAP Diversity Plus: 3C Assay for Human Leukocyte Antigen - DR isotype (HLADR) Biomarker Activity (AID 2283019); details: primary human endothelial cells (HUVEC); actives raise or lower the signal
# In short: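 Endothelial cells from human umbilical vein are treated with test chemical; after 24 h, HLA-DR levels are measured by ELISA. Data are fitted in both directions using DMSO as the baseline.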
# [10] = read-out: Interleukin-8 (IL8), CXCL8 (gene 3576); experiment: BSK_3C_IL8: BioMAP Diversity Plus: 3C Assay for Interleukin-8 (IL8) Biomarker Activity (AID 2283020); details: primary human endothelial cells (HUVEC); actives raise or lower the signal
# In short: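 IL-8 was measured by ELISA in HUVEC cultures 24 h after chemical dosing, with gain or loss of signal fitted relative to DMSO. Parallel SRB total-protein staining tracked overt cytotoxicity.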
# [11] = read-out: Monokine induced gamma interferon (MIG), CXCL9 (gene 4283); experiment: BSK_3C_MIG: BioMAP Diversity Plus: 3C Assay for Monokine induced gamma interferon (MIG) Biomarker Activity (AID 2283021); details: primary human endothelial cells (HUVEC); actives raise or lower the signal
# In short: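 ELISA measurement of MIG in human umbilical vein endothelial cells 24 h after treatment. Cytotoxicity tracked by SRB staining in parallel cultures; gain or loss of signal fitted relative to DMSO.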
# [12] = BSK_3C_SRB: Viability Assessment in the BioMAP Diversity Plus: 3C Assay (AID 2283023); details: primary human endothelial cells (HUVEC);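 also: cells read 24 h after compound dosing; fitted both ways against DMSO so a hit may be signal rise or drop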
# In short: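 Cells were dosed with chemical, cultured 24 h, fixed with 10% TCA, stained with 0.1% SRB and read at 560 nm. Human umbilical vein endothelium was used; DMSO served as negative control and baseline.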
# [13] = read-out: Matrix Metallopeptidase 1 (MMP1), MMP1 (gene 4312); experiment: BSK_BE3C_MMP1: BioMAP Diversity Plus: BE3C Assay for Matrix Metallopeptidase 1 (MMP1) Biomarker Activity (AID 2283024); details: primary human bronchial epithelial cells; actives raise or lower the signal
# In short: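 ELISA measurement of MMP-1 after 24 h compound exposure of primary human bronchial epithelial cells. Changes in either direction fitted relative to DMSO; parallel SRB staining checked overt cytotoxicity.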
# [14] = read-out: Pselectin, SELP (gene 6403); experiment: BSK_4H_Pselectin: BioMAP Diversity Plus: 4H Assay for Pselectin Biomarker Activity (AID 2283026); details: primary human endothelial cells (HUVEC); actives raise or lower the signal
# In short: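 ELISA of surface P-selectin on HUVEC, 24 h after dosing, with parallel SRB staining (0.1% after 10% TCA fixation, 560 nm) for overt cytotoxicity. Activity fitted in both directions relative to DMSO.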
# [15] = BSK_4H_SRB: Viability Assessment in the BioMAP Diversity Plus: 4H Assay (AID 2283027); details: primary human endothelial cells (HUVEC);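 also: cells exposed to compound for 24 h before staining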
# In short: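 Cytotoxicity readout: sulforhodamine B (0.1%) staining of total protein after 10% TCA fixation, measured at 560 nm in human umbilical vein endothelium at 24 h. DMSO set the baseline; fitting was bidirectional.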
# [16] = BSK_BE3C_SRB: Viability Assessment in the BioMAP Diversity Plus: BE3C Assay (AID 2283028); details: primary human bronchial epithelial cells
# In short: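 Overt cytotoxicity was assessed as total protein in confluent human primary bronchial epithelial cultures 24 h after chemical addition, using 0.1% sulforhodamine B staining read at 560 nm.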
# [17] = read-out: Urokinase-type plasminogen activator receptor (uPAR), PLAUR (gene 5329); experiment: BSK_4H_uPAR: BioMAP Diversity Plus: 4H Assay for Urokinase-type plasminogen activator receptor (uPAR) Biomarker Activity (AID 2283030); details: primary human endothelial cells (HUVEC); actives raise or lower the signal
# In short: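 Chemicals are dosed onto human vascular endothelial primary cells (umbilical vein). After 24 h, uPAR is read by ELISA. Gain or loss of signal is fitted relative to DMSO.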
# [18] = read-out: Vascular endothelial growth factor receptor 2 (Homo sapiens) (UniProt P35968); experiment: BSK_4H_VEGFRII: BioMAP Diversity Plus: 4H Assay for Vascular endothelial growth factor receptor 2 (VEGFR2) Biomarker Activity (AID 2283031); details: primary human endothelial cells (HUVEC); actives raise or lower the signal;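 as to AC50: cell-surface VEGFR2 protein level quantified by ELISA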
# In short: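 VEGFRII levels on human vascular endothelial primary cells were determined by ELISA at 24 hours post-dosing, with gain- or loss-of-signal fitted against DMSO controls.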
# [19] = read-out: Human Leukocyte Antigen - DR isotype (HLADR), HLA-DRA (gene 3122); experiment: BSK_BE3C_HLADR: BioMAP Diversity Plus: BE3C Assay for Human Leukocyte Antigen - DR isotype (HLADR) Biomarker Activity (AID 2283032); details: primary human bronchial epithelial cells; actives raise or lower the signal
# In short: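 Cell-surface HLA-DR ELISA readout at 24 h after dosing in the BE3C primary human lung bronchial epithelial system; gain or loss of signal against DMSO, with parallel sulforhodamine B staining of total protein for overt cytotoxicity.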
# E-selectin (Homo sapiens), sequence (P16581 whole entry, looked up): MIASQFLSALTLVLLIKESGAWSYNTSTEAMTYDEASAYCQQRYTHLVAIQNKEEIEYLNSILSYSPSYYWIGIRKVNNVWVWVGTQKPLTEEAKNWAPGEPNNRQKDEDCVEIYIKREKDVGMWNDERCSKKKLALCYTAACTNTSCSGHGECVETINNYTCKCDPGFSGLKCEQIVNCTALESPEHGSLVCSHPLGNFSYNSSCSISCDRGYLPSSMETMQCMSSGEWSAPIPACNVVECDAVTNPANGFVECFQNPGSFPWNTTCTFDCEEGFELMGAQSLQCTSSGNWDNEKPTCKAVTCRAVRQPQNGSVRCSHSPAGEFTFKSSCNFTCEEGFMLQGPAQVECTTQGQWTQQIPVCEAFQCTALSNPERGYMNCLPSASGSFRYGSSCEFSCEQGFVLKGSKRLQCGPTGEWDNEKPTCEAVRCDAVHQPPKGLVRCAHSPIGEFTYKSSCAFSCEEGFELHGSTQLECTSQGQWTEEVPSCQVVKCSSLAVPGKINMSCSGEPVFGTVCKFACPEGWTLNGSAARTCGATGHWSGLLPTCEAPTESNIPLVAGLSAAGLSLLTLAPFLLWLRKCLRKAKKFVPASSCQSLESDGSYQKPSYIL
structure (smiles),measurement,setting,value
[Cd+2].[Cl-].[Cl-],AC50,[1],1 µM (active) and 863 nM (active)
same,outcome,[2],inactive
same,outcome,[3],inactive
same,AC50,[4],35.7 µM (active) and 32.2 µM (active)
same,AC50,[5],30.1 µM (active) and 30 µM (active)
same,outcome,[6],inactive
same,outcome,[7],inactive
same,outcome,[8],inactive
same,AC50,[9],17 µM (active) and 10.9 µM (active)
same,AC50,[10],20 µM (active)
same,outcome,[10],inactive
same,outcome,[11],inactive
same,outcome,[12],inactive
same,outcome,[13],inactive
same,AC50,[14],4.97 µM (active)
same,outcome,[14],inactive
same,outcome,[15],inactive
same,outcome,[16],inactive
same,outcome,[17],inactive
same,AC50,[18],6.83 µM (active)
same,outcome,[18],inactive
same,AC50,[19],20 µM (active)
